# PubChem BioAssay (EPA / NIEHS)
# Records with an inconclusive call do not appear. The source made the active and inactive calls. Rule for the calls: active = hit-call score of the fitted dose curve at least 0.9, where 1 is the maximum; inconclusive = response in the unintended direction; inactive = score below 0.9.
# Columns and labels:
# [1] = ACEA_AR_agonist_AUC_viability: ACEA Biosciences xCELLigence Real-Time Cell Analysis on Androgen Receptor Agonism for Viability (AID 2283775);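 for AC50: viability read 80 hours after compound addition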
# In short: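 Real-time impedance tracking of 22Rv1 growth, readings every 5 min for 5 h then hourly; area-under-curve viability endpoint at 80 hours, relative to DMSO. Compounds at eight concentrations, 1:4 steps, top 100 uM, n = 2.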
# [2] = ACEA_AR_antagonist_AUC_viability: ACEA Biosciences xCELLigence Real-Time Cell Analysis on Androgen Receptor Antagonism for Viability (AID 2283776);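 note: 22Rv1 human prostate cancer cells growing on impedance electrode plates; hits lower the growth signal relative to DMSO meaning cytotoxicity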
# In short: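 22Rv1 prostate cells, continuous dosing up to 100 uM final (0.5% DMSO max), duplicate plates. Growth measured by impedance; AUC at 80 h, loss of signal vs DMSO.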
# [3] = ACEA_ER_AUC_viability: ACEA Biosciences xCELLigence Real-Time Cell Analysis on Estrogen Receptor Agonism for Viability (AID 2283782);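 note: continuous compound exposure with impedance area under curve over 80 h; hit means loss of impedance signal meaning reduced cell growth or viability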
# In short: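 T-47D; phenol red-free RPMI1640 + 10% CS-FBS; 8 conc., 1:4 serial, max 100 uM final, ≤0.5% DMSO; n = 2; continuous exposure; impedance monitored to 80 h post-dose; AUC vs DMSO.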
# AR (gene 367) [4] = molecular target: AR (gene 367) (UniProt P10275); test: ACEA_AR_antagonist_80hr: ACEA Biosciences xCELLigence Real-Time Cell Analysis on Androgen Receptor Antagonism for Proliferation (AID 2283787);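 note: 22Rv1 human prostate cancer cells with growth followed by electrical impedance; hits lower the impedance growth signal relative to DMSO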
# In short: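 Growth-kinetic antagonist readout in 22Rv1 cells, taken 80 h after continuous compound exposure. Activity fitted as signal loss relative to DMSO negative control.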
# AR (gene 367) [5] = molecular target: AR (gene 367) (UniProt P10275); test: ACEA_AR_agonist_80hr: ACEA Biosciences xCELLigence Real-Time Cell Analysis on Androgen Receptor Agonism for Proliferation (AID 2283783);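 note: hits increase impedance growth signal above DMSO baseline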
# In short: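 Androgen-driven proliferation in 22Rv1 cells is tracked as electrical impedance, taken 80 h after continuous exposure to compound (eight concentrations, 1:4 steps, maximum 100 uM final). Activity is fitted in the positive direction with DMSO as baseline.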
# [6] = system: zebrafish Estrogen Receptor (ESR2B), gene 317733; test: ATG_zfER2b_XSP1: Attagene TRANS-FACTORIAL Multi-Species (XSP1) HepG2 Assay for zebrafish Estrogen Receptor (ESR2B) (AID 2283773)
# In short: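 Gain-of-signal endpoint relative to DMSO: reporter transcript levels quantified by RT-PCR and capillary electrophoresis after 24 h compound exposure of HepG2 cells expressing a zebrafish ER2b-Gal4 chimera.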
# [7] = system: frog Estrogen Receptor (ESR2), gene 100174814; test: ATG_frER2_XSP1: Attagene TRANS-FACTORIAL Multi-Species (XSP1) HepG2 Assay for frog Estrogen Receptor (ESR2) (AID 2283774)
# In short: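 Transactivation of an exogenous receptor-Gal4 fusion is tracked in transfected HepG2 cells via induced reporter transcript levels. After 24 h treatment, RT-PCR with capillary electrophoresis quantifies signal gain over DMSO.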
# [8] = system: frog Estrogen Receptor (ESR1), gene 398734; test: ATG_frER1_XSP1: Attagene TRANS-FACTORIAL Multi-Species (XSP1) HepG2 Assay for frog Estrogen Receptor (ESR1) (AID 2283777)
# In short: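 Human hepatoma HepG2 cells carried transiently transfected multiplexed Gal4-driven reporters and were exposed to test chemicals for 24 hours. Transcripts were quantified by fluorescent RT-PCR with capillary electrophoresis, referenced to DMSO.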
# [9] = system: zebrafish Estrogen Receptor (ESR2A), gene 317734; test: ATG_zfER2a_XSP1: Attagene TRANS-FACTORIAL Multi-Species (XSP1) HepG2 Assay for zebrafish Estrogen Receptor (ESR2A) (AID 2283778)
# In short: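 Cells were transfected, dosed for 24 h, then total RNA was isolated. After oligo(dT) reverse transcription, reporter sequences were amplified, FAM-labelled by primer extension, digested with HpaI and sized by capillary electrophoresis; DMSO served as baseline.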
# [10] = molecular target: chicken Estrogen Receptor (ESR1), ESR1 (gene 396099) (UniProt P06212); test: ATG_chERa_XSP1: Attagene TRANS-FACTORIAL Multi-Species (XSP1) HepG2 Assay for chicken Estrogen Receptor (ESR1) (AID 2283779)
# In short: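 Human liver HepG2, transient MRTU transfection (NR-Gal4 chimeras, GAL4-UAS reporters); 24 h compound exposure; 3 nM 6-alpha-fluorotestosterone in medium. Total RNA → RT-PCR → 6-FAM primer extension → HpaI → CE. Positive direction vs DMSO baseline.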
# [11] = system: turtle Estrogen Receptor (ESR1), gene 101933533; test: ATG_trERa_XSP1: Attagene TRANS-FACTORIAL Multi-Species (XSP1) HepG2 Assay for turtle Estrogen Receptor (ESR1) (AID 2283781)
# In short: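 Activity was taken as gain of reporter transcript over DMSO controls. HepG2 cells carrying GAL4-UAS-driven reporters were exposed for 24 h before RNA was extracted and reporter sequences were measured by fluorescence after capillary separation.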
# [12] = system: turtle Androgen Receptor (AR), gene 101947425; test: ATG_trAR_XSP1: Attagene TRANS-FACTORIAL Multi-Species (XSP1) HepG2 Assay for turtle Androgen Receptor (AR) (AID 2283786)
# In short: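 HepG2 cells transiently transfected with a turtle AR–GAL4 chimera and GAL4-UAS reporter, co-treated with 3 nM 6-alpha-fluorotestosterone for partial stimulation. Reporter mRNA is quantified at 24 h by RT-PCR and capillary electrophoresis, gain-of-signal versus DMSO.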
# [13] = molecular target: Estrogen receptor beta (Homo sapiens) (UniProt Q92731); test: ATG_hERb_XSP1: Attagene TRANS-FACTORIAL Multi-Species (XSP1) HepG2 Assay for human Estrogen Receptor (ESR2) (AID 2283788)
# In short: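 Measured endpoint is transcriptional gain of signal from a GAL4-UAS reporter controlled by chimeric ERβ in HepG2 liver cells. Exposure lasts 24 h alongside 3 nM 6-alpha-fluorotestosterone, with DMSO as negative control.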
# [14] = ATG_M_06_XSP1: Attagene TRANS-FACTORIAL Multi-Species (XSP1) HepG2 Assay for M06 Transcription Factor (Internal Marker) (AID 2283790)
# In short: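 Transfected HepG2 multi-reporter system treated 24 h in the presence of 3 nM 6-alpha-fluorotestosterone. The M06 internal marker transcript was quantified by RT-PCR with capillary electrophoresis as a background control, and gain of signal was scored versus DMSO.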
# [15] = ATG_M_61_XSP1: Attagene TRANS-FACTORIAL Multi-Species (XSP1) HepG2 Assay for M61 Transcription Factor (Internal Marker) (AID 2283797)
# In short: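 HepG2 cells transiently transfected with multiplexed GAL4-driven reporter units, dosed 24 h with 3 nM 6-alpha-fluorotestosterone present. Reporter mRNA quantified by RT-PCR, 6-FAM labelling, HpaI digestion and capillary electrophoresis; internal-marker background control, gain of signal versus DMSO.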
# [16] = system: zebrafish Peroxisome Proliferator-activated Receptor gamma (PPARg), gene 557037; test: ATG_zfPPARg_XSP1: Attagene TRANS-FACTORIAL Multi-Species (XSP1) HepG2 Assay for zebrafish Peroxisome Proliferator-activated Receptor gamma (PPARg) (AID 2283801)
# In short: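 HepG2 cells transiently transfected with GAL4-UAS reporter units including a zebrafish PPARg–GAL4 chimera, dosed 24 h with 3 nM 6-alpha-fluorotestosterone present. Reporter mRNA quantified by RT-PCR, FAM labelling, HpaI digestion and capillary electrophoresis; induction versus DMSO.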
# [17] = molecular target: Nuclear receptor subfamily 1 group I member 2 (Mus musculus) (UniProt O54915); test: ATG_mPXR_XSP1: Attagene TRANS-FACTORIAL Multi-Species (XSP1) HepG2 Assay for mouse Pregnane X Receptor (PXR) (AID 2283803)
# In short: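 Transiently transfected HepG2 cells expressing a receptor-Gal4 chimera drive a GAL4-UAS reporter; 3 nM 6-alpha-fluorotestosterone included. Reporter mRNA read 24 h post-dose by RT-PCR and capillary electrophoresis; gain of signal relative to DMSO.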
# [18] = molecular target: human Thyroid hormone Receptor alpha (TRa), THRA (gene 7067) (UniProt P10827); test: ATG_hTRa_XSP1: Attagene TRANS-FACTORIAL Multi-Species (XSP1) HepG2 Assay for human Thyroid hormone Receptor alpha (TRa) (AID 2283805)
# In short: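 HepG2 cells transiently transfected with GAL4-UAS reporter units expressing chimeric NR-Gal4 proteins, dosed 24 hours with 3 nM 6-alpha-fluorotestosterone present. Reporter mRNA measured by RT-PCR and capillary electrophoresis; gain of signal fitted versus DMSO.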
# [19] = molecular target: zebrafish Thyroid Hormone Receptor alpha (TRa), thraa (gene 30670) (UniProt Q98867); test: ATG_zfTRa_XSP1: Attagene TRANS-FACTORIAL Multi-Species (XSP1) HepG2 Assay for zebrafish Thyroid Hormone Receptor alpha (TRa) (AID 2283807)
# In short: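 HepG2 cells transiently transfected with GAL4-UAS reporter units including a zebrafish TRa–Gal4 chimera, dosed 24 h with 3 nM 6-alpha-fluorotestosterone present. Reporter mRNA quantified by RT-PCR and capillary electrophoresis; gain versus DMSO.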
# Chain of AR (gene 367) (P10275 whole entry, looked up): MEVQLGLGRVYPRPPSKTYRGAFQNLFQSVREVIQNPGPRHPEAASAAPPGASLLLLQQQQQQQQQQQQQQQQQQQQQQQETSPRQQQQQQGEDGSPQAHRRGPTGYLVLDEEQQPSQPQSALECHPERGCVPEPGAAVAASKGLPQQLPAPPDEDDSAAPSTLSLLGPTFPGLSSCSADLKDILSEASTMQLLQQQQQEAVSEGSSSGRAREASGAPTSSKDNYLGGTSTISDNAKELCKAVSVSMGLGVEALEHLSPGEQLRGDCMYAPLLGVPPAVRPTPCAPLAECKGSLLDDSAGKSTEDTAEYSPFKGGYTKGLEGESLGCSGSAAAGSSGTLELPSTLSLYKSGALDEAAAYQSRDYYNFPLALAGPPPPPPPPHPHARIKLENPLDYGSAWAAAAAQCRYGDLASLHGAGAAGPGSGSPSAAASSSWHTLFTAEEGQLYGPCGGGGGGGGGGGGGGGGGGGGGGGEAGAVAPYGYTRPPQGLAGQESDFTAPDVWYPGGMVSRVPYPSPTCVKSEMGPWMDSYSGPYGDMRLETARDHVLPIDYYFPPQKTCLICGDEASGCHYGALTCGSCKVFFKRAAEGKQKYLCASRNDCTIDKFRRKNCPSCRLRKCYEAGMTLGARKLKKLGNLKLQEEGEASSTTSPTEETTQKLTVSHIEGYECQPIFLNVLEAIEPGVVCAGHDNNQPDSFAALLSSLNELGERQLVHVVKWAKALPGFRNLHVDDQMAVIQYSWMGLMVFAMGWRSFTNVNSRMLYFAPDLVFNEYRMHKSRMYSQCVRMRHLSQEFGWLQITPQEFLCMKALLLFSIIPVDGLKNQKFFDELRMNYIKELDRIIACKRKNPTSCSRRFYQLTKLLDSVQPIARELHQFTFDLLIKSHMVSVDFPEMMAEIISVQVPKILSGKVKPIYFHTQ
# Chain of Nuclear receptor subfamily 1 group I member 2 (Mus musculus) (O54915 whole entry, looked up, the tested form may be a part): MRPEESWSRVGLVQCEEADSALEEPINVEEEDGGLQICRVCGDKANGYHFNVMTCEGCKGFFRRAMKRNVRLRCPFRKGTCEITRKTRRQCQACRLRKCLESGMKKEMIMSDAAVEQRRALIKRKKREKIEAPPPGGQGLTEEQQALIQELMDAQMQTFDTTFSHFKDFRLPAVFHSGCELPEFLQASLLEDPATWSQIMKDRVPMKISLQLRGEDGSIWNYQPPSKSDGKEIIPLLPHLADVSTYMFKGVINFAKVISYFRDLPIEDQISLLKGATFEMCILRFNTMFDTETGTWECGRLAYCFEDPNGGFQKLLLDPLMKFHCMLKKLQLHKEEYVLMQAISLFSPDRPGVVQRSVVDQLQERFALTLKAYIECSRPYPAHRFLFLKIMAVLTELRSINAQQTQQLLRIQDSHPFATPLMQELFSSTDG
# Chain of zebrafish Thyroid Hormone Receptor alpha (TRa), thraa (gene 30670) (Q98867 whole entry, looked up, the tested form may be a part): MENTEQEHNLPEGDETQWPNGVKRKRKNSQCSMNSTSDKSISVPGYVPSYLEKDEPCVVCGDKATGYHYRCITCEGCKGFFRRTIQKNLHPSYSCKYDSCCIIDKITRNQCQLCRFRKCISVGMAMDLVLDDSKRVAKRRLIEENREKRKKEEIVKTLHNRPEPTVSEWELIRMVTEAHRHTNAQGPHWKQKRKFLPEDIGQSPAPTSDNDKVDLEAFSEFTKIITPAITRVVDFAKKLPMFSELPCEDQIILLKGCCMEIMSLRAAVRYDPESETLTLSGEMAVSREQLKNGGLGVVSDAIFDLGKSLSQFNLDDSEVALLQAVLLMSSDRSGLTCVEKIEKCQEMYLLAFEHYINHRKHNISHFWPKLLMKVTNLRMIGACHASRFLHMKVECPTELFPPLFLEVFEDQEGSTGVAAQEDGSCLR
# Chain of chicken Estrogen Receptor (ESR1), ESR1 (gene 396099) (P06212 whole entry, looked up, the tested form may be a part): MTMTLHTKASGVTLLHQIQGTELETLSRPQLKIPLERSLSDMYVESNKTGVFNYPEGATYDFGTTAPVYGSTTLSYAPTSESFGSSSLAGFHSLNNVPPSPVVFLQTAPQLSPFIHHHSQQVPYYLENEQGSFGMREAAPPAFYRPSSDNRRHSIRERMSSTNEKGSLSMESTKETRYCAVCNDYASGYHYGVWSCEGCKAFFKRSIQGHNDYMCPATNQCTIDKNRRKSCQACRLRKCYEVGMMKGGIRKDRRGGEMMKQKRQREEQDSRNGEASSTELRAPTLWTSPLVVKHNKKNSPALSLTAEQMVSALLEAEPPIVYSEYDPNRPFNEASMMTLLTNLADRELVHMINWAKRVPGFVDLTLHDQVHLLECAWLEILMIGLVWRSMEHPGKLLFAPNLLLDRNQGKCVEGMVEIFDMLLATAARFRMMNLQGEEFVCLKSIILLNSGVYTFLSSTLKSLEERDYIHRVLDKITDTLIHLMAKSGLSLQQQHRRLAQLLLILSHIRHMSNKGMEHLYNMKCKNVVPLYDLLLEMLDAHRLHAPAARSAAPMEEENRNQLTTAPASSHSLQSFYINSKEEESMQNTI
# Chain of human Thyroid hormone Receptor alpha (TRa), THRA (gene 7067) (P10827 whole entry, looked up, the tested form may be a part): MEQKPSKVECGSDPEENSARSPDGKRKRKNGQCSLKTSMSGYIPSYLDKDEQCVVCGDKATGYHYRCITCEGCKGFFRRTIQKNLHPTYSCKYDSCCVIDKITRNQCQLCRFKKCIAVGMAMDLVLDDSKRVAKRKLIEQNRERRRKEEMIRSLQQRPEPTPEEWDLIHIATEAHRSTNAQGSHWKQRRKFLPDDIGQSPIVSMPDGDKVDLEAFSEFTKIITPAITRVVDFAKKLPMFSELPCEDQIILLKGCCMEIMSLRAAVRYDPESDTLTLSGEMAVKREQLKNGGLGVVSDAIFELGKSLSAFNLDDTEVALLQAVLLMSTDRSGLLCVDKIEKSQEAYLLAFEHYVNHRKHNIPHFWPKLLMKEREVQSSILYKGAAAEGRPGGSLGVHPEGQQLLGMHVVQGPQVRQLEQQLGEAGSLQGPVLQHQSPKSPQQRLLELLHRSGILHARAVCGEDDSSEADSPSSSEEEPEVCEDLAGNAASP
# Chain of Estrogen receptor beta (Homo sapiens) (Q92731 whole entry, looked up, the tested form may be a part): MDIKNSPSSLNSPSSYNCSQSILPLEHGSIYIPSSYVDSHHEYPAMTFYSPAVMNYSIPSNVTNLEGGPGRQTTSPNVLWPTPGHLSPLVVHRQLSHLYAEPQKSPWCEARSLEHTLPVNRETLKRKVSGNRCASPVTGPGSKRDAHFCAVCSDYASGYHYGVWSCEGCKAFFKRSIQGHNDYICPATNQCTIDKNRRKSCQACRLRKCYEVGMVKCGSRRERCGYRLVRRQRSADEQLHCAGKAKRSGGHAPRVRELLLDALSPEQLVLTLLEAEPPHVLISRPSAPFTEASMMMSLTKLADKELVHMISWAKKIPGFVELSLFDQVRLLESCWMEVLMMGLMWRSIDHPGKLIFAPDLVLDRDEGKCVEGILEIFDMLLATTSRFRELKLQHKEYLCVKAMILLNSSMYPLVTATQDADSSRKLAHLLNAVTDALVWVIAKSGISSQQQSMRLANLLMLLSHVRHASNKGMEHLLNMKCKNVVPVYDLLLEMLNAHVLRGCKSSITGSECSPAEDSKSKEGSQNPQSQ
smiles,measurement,setting,value
O=c1c(O)c(-c2ccc(O)cc2)oc2cc(O)cc(O)c12,outcome,[1],inactive
same,AC50,[2],4.77 µM (active)
CCCCCCCCCC(=O)OC,outcome,[1],inactive
CCc1ccc(O)cc1,outcome,[1],inactive
same,outcome,[2],inactive
same,outcome,[3],inactive
same,outcome,AR (gene 367) [4],inactive
CCOc1ccccc1O,outcome,[1],inactive
C=C1CC[C@H](O)C/C1=C/C=C1\CCC[C@]2(C)[C@@H]([C@H](C)/C=C/[C@H](C)C(C)C)CC[C@@H]12,outcome,[1],inactive
same,AC50,[3],79.1 µM (active)
CCCCOC(=O)CCCCCCCC(=O)OCCCC,outcome,[1],inactive
same,outcome,[2],inactive
same,outcome,[3],inactive
CC1CCC(C(C)C)C(O)C1 (centres undefined),outcome,[1],inactive
same,outcome,[2],inactive
same,outcome,[3],inactive
same,outcome,AR (gene 367) [5],inactive
same,outcome,AR (gene 367) [4],inactive
O=P(O)(O)O,outcome,[1],inactive
same,AC50,[2],8.69 µM (active)
same,outcome,[3],inactive
O=C(O)CCCCCCCCC(=O)O,AC50,[1],2.76 µM (active)
same,AC50,[2],2.07 µM (active)
Cc1ccc(S(N)(=O)=O)cc1,outcome,[2],inactive
C=CC(=O)OCCCC,outcome,[1],inactive
same,outcome,[2],inactive
CCCCCC(C)=O,outcome,[1],inactive
same,outcome,[2],inactive
CCOC(=O)[C@@H](C)Oc1ccc(Oc2nc3ccc(Cl)cc3o2)cc1,AC50,[1],5.36 µM (active)
same,outcome,[2],inactive
same,AC50,AR (gene 367) [4],3.55 µM (active)
CC(=O)O[C@@H]1CC2CCC1(C)C2(C)C (some centres undefined),outcome,[1],inactive
same,outcome,[2],inactive
same,outcome,[3],inactive
same,outcome,AR (gene 367) [4],inactive
CCCCCCCCCCCCCCN(CCO)CCO,AC50,[1],23.7 µM (active)
same,AC50,[2],28.4 µM (active)
same,AC50,[3],7.2 µM (active)
O=Cc1ccccc1S(=O)(=O)O,AC50,[1],1.24 µM (active)
same,outcome,[2],inactive
Nc1ccc(N)c2c1C(=O)c1ccccc1C2=O,AC50,[1],9.05 µM (active)
same,AC50,[2],12.7 µM (active)
same,AC50,AR (gene 367) [4],16.6 µM (active)
O=CCc1ccccc1,outcome,[1],inactive
CCOC(=O)C1OC1c1ccccc1 (centres undefined),outcome,[1],inactive
same,outcome,[2],inactive
same,outcome,[3],inactive
CC(C=O)Cc1ccc(C(C)(C)C)cc1 (centres undefined),outcome,[1],inactive
same,outcome,[2],inactive
same,outcome,AR (gene 367) [4],inactive
COS(=O)(=O)O,outcome,[1],inactive
same,outcome,[2],inactive
same,outcome,[3],inactive
CCCCC1CCC(O)CC1 (centres undefined),outcome,[1],inactive
same,outcome,[2],inactive
same,outcome,[3],inactive
same,outcome,AR (gene 367) [4],inactive
O=C(O)c1ccc(O)cc1,outcome,[1],inactive
same,outcome,[2],inactive
same,outcome,[3],inactive
CCOC(=O)c1ccc(N)cc1,outcome,[1],inactive
same,outcome,[2],inactive
CCCCCCCC(=O)OCC(O)CO (centres undefined),outcome,[1],inactive
same,outcome,[2],inactive
same,outcome,[3],inactive
CC(C)NCC(O)COc1ccc(CC(N)=O)cc1 (centres undefined),outcome,[1],inactive
same,outcome,[3],inactive
CCCCCCC(C)(C)S,outcome,[1],inactive
same,outcome,[3],inactive
CCCCCCCCSCCO,outcome,[1],inactive
same,outcome,[2],inactive
same,AC50,[3],70.5 µM (active)
same,outcome,AR (gene 367) [5],inactive
same,outcome,AR (gene 367) [4],inactive
O=C(Nc1ccc2c(O)c(N=Nc3ccc(N=Nc4ccc(S(=O)(=O)O)cc4)cc3)c(S(=O)(=O)O)cc2c1)c1ccccc1,outcome,[1],inactive
CN(C)c1cccc(O)c1,outcome,[2],inactive
CCCCCCCCC=CCCCCCCCC1=NCCN1CCO,outcome,[1],inactive
same,outcome,[2],inactive
same,AC50,[3],10.9 µM (active)
same,outcome,AR (gene 367) [5],inactive
same,outcome,AR (gene 367) [4],inactive
C[Si](C)(C)O[Si](C)(C)C,outcome,[1],inactive
same,outcome,[2],inactive
C=Cc1ccc(C)cc1,outcome,[1],inactive
same,outcome,[3],inactive
CCCCC(CC)COC(=O)c1ccc(O)cc1 (centres undefined),AC50,[6],3.67 µM (active)
same,AC50,[7],0.86 µM (active)
same,AC50,[8],1.91 µM (active)
same,AC50,[9],1.41 µM (active)
same,AC50,[10],2.3 µM (active)
same,AC50,[11],3.59 µM (active)
same,outcome,[12],inactive
same,outcome,[13],inactive
same,outcome,[14],inactive
same,outcome,[15],inactive
same,outcome,[16],inactive
same,outcome,[17],inactive
same,outcome,[18],inactive
same,outcome,[19],inactive
C#CC(C)(O)CC(C)C (centres undefined),outcome,[1],inactive
same,outcome,[2],inactive
Cc1cc(S(=O)(=O)O)ccc1N=Nc1c(O)ccc2ccccc12,outcome,[1],inactive
O=C1OC(=O)c2c(Cl)c(Cl)c(Cl)c(Cl)c21,outcome,[2],inactive
CCCCCCC(CO)CCCC (centres undefined),outcome,[2],inactive
